In all, about 5,500 compounds went through this assay and about 2,000 (36%) were called active. Roughly 18% stayed inconclusive and do not appear here. Rule as the data show it: active = normalized growth mostly below about 0.91 (no sharp cut-off); inconclusive = no clear call, values can overlap the other calls; inactive = mostly above about 0.92. The list shows a part of the results.
Experiment: chemical genetic growth profiling, strain panel (AID 1159580);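 also: tested at 20 µM; growth read once vehicle control cultures reached saturation at 30 °C; 1 = growth at the plate median or of vehicle wells; lower values mean less growth of the strain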
Settings: S. cerevisiae deletion strains, growth OD

Measured: normalized growth

Cc1cccc(C#Cc2ccccc2)n1
inactive: locus YAL040C, strain CLN3, active compounds read low 0.997 | locus YCL061C, strain MRC1 (second series), active compounds read low 0.968 | locus YDR363W, strain ESC2, active compounds read low 1.05 | locus YER002W, strain NOP16, active compounds read low 0.986 | locus YGR078C, strain PAC10, active compounds read low 0.978 | locus YMR263W, strain SAP30, active compounds read low 0.993 | locus YMR307W, strain GAS1, active compounds read low 0.919 | locus YNL128W, strain TEP1, active compounds read low 0.992 | locus YNL175C, strain NOP13, active compounds read low 0.977 | locus YNL197C, strain WHI3, active compounds read low 1 | locus YNL224C, strain SQS1, active compounds read low 1 | locus YNL322C, strain KRE1, active compounds read low 0.976 | locus YOR083W, strain WHI5 (second series), active compounds read low 0.918

CC(C)(CO)C(O)C(=O)NCCCO (stereo not drawn)
inactive: locus YAL021C, strain ccr4, active compounds read low 1 | locus YAL026C, strain drs2, active compounds read low 1.02 | locus YAL030W, strain snc1, active compounds read low 1.02 | locus YBL061C, strain skt5, active compounds read low 1.02 | locus YBR009C, strain hhf1, active compounds read low 1.03 | locus YBR023C, strain chs3, active compounds read low 1.03 | locus YBR171W, strain sec66, active compounds read low 1.03 | locus YBR231C, strain swc5, active compounds read low 1.02 | locus YBR279W, strain paf1, active compounds read low 1.01 | locus YCL011C, strain gbp2, active compounds read low 1.02 | locus YCL016C, strain dcc1, active compounds read low 1.02 | locus YCL061C, strain MRC1, active compounds read low 1.01 | locus YCL069W, strain vba3, active compounds read low 1.01 | locus YCR088W, strain abp1, active compounds read low 1.01 | locus YDL005C, strain med2, active compounds read low 1.01 | locus YDL040C, strain nat1, active compounds read low 1.01 | locus YDR001C, strain nth1, active compounds read low 1.02 | locus YDR069C, strain doa4, active compounds read low 1.02 | locus YDR137W, strain rgp1, active compounds read low 1.03 | locus YDR159W, strain sac3, active compounds read low 1.03 | locus YDR195W, strain ref2 1.01 | locus YDR297W, strain sur2, active compounds read low 1.01 | locus YDR334W, strain swr1, active compounds read low 1.01 | locus YDR335W, strain msn5, active compounds read low 1.01 | locus YDR392W, strain spt3, active compounds read low 1.02 | locus YEL003W, strain gim4, active compounds read low 1.02 | locus YEL037C, strain rad23, active compounds read low 1.01 | locus YEL061C, strain CIN8 (second series), active compounds read low 1.02 | locus YER015W, strain faa2, active compounds read low 1.01 | locus YER016W, strain bim1, active compounds read low 1.02 | locus YER111C, strain swi4, active compounds read low 1.01 | locus YER155C, strain BEM2 (second series), active compounds read low 1.04 | locus YFR010W, strain ubp6, active compounds read low 1.01 | locus YGL167C, strain pmr1, active compounds read low 1.03 | locus YGL173C, strain kem1, active compounds read low 1.02 | locus YGL227W, strain vid30, active compounds read low 1.02 | locus YGL240W, strain doc1, active compounds read low 1.02 | locus YGL253W, strain hxk2, active compounds read low 1.02 | locus YHR013C, strain ard1, active compounds read low 1.03 | locus YHR027C, strain rpn1, active compounds read low 1.02 | locus YHR030C, strain SLT2, active compounds read low 1.02 | locus YHR079C, strain IRE1, active compounds read low 1.01 | locus YHR142W, strain chs7, active compounds read low 1.01 | locus YJL092W, strain hpr5, active compounds read low 1.01 | locus YJL095W, strain BCK1 (second series), active compounds read low 1.01 | locus YJL095W, strain BCK1, active compounds read low 0.995 | locus YJL115W, strain asf1, active compounds read low 1.02 | locus YJL129C, strain trk1, active compounds read low 1.02 | locus YJL154C, strain vps35, active compounds read low 1.01 | locus YJL164C, strain tpk1, active compounds read low 1.02 | locus YJL166W, strain qcr8, active compounds read low 1.02 | locus YJL187C, strain SWE1, active compounds read low 1.01 | locus YJR066W, strain TOR1, active compounds read low 0.964 | locus YKL160W, strain elf1, active compounds read low 1.01 | locus YKR026C, strain gcn3, active compounds read low 0.994 | locus YKR091W, strain srl3, active compounds read low 1.01 | locus YLL001W, strain dnm1, active compounds read low 1.02 | locus YLL026W, active compounds read low 1.02 | locus YLL041C, strain sdh2, active compounds read low 1.02 | locus YLR027C, strain aat2, active compounds read low 1.02 | locus YLR113W, strain HOG1, active compounds read low 0.985 | locus YLR221C, strain rsa3, active compounds read low 1.01 | locus YLR258W, strain gsy2, active compounds read low 1.02 | locus YLR262C, strain YPT6 (second series), active compounds read low 1.02 | locus YLR320W, strain mms22, active compounds read low 1.02 | locus YLR342W, strain FKS1, active compounds read low 1.01 | locus YLR357W, strain rsc2, active compounds read low 1.04 | locus YLR370C, strain arc18, active compounds read low 1.02 | locus YLR384C, strain iki3, active compounds read low 1.02 | locus YML120C, strain ndi1, active compounds read low 1.01 | locus YMR058W, strain fet3, active compounds read low 1.01 | locus YMR125W, strain sto1, active compounds read low 1.03 | locus YMR129W, active compounds read low 1.01 | locus YMR205C, strain PFK2, active compounds read low 1.03 | locus YMR231W, strain pep5, active compounds read low 1.01 | locus YNL071W, strain lat1, active compounds read low 1.02 | locus YNL183C, strain NPR1, active compounds read low 0.954 | locus YNL209W, strain ssb2, active compounds read low 1.01 | locus YNL248C, strain rpa49, active compounds read low 0.992 | locus YNL322C, strain KRE1 (second series), active compounds read low 1.01 | locus YNR049C, strain mso1, active compounds read low 1.01 | locus YOR001W, strain rrp6, active compounds read low 1 | locus YOR070C, strain gyp1, active compounds read low 1.01 | locus YOR080W, strain dia2, active compounds read low 1.02 | locus YOR083W, strain WHI5, active compounds read low 1 | locus YOR106W, strain vam3, active compounds read low 1 | locus YOR231W, strain MKK1, active compounds read low 1.01 | locus YOR265W, strain rbl2, active compounds read low 1.01 | locus YOR270C, strain vph1, active compounds read low 1.03 | locus YOR290C, strain snf2, active compounds read low 1.03 | locus YPL051W, strain arl3, active compounds read low 1.03 | locus YPL078C, strain atp4, active compounds read low 1.01 | locus YPL106C, strain sse1, active compounds read low 1 | locus YPL240C, strain hsp82, active compounds read low 1.01 | locus YPL256C, strain CLN2, active compounds read low 0.994

— PubChem BioAssay AID1159580 (chemical genetic matrix, 2015)
